Experimental findings from PubChem BioAssay (EPA / NIEHS) are described below.

Broadly, the AC50 is the concentration giving half of the maximal activity seen.

Details in all cases: mRNA level, 48 h; actives raise or lower the signal
Read-out in experiment [1]: Interleukin 6 Receptor (IL6R), IL6R (gene 3570)
The experiment in a line: LTEA_HepaRG_IL6R: Life Technologies and Expression Analysis (LTEA) Assay for Interleukin 6 Receptor (IL6R) using HepaRG (AID 2283510).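 For AC50: TaqMan qRT-PCR signal normalized to ACTB GAPDH and POLR2A housekeeping genes.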 In outline:
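Concentration-response in human liver HepaRG cells: eight concentrations from 100 uM downward by half-logs, 48 h exposure, 0.5% DMSO vehicle. IL6R mRNA change measured by qRT-PCR and fitted in both directions relative to vehicle.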

Read-out in experiment [2]: Potassium channel subfamily K member 1 (KCNK1), KCNK1 (gene 3775)
Briefly: LTEA_HepaRG_KCNK1: Life Technologies and Expression Analysis (LTEA) Assay for Potassium channel subfamily K member 1 (KCNK1) using HepaRG (AID 2283511). The essentials:
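Differentiated human HepaRG cells in serum-free induction medium were exposed in duplicate for 48 h to 8 half-log concentrations up to 100 uM in 0.5% DMSO. KCNK1 mRNA was measured by TaqMan qRT-PCR, normalized to ACTB, GAPDH and POLR2A, and fitted bidirectionally versus DMSO.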

Read-out in experiment [3]: JUN Transcription Factor, JUN (gene 3725)
The experiment in a line: LTEA_HepaRG_JUN: Life Technologies and Expression Analysis (LTEA) Assay for JUN Transcription Factor using HepaRG (AID 2283513). The essentials: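 Human HepaRG liver cells receive test chemicals in 0.5% DMSO for 48 h across an eight-point range topping at 100 uM. Expression changes in JUN are scored in both directions against the DMSO vehicle.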

Read-out in experiment [4]: Lipase C (LIPC), LIPC (gene 3990)
Briefly: LTEA_HepaRG_LIPC: Life Technologies and Expression Analysis (LTEA) Assay for Lipase C (LIPC) using HepaRG (AID 2283514). In outline: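 Differentiated human HepaRG cells in serum-free induction medium were exposed in duplicate for 48 h to eight concentrations (top 100 uM, half-log steps, 0.5% DMSO). LIPC mRNA was quantified by TaqMan qRT-PCR, normalized to ACTB, GAPDH and POLR2A, with bidirectional fitting versus DMSO.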

Read-out in experiment [5]: Lipoprotein lipase (LPL), LPL (gene 4023)
The experiment in a line: LTEA_HepaRG_LPL: Life Technologies and Expression Analysis (LTEA) Assay for Lipoprotein lipase (LPL) using HepaRG (AID 2283515). The essentials:
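Differentiated human HepaRG cells in serum-free induction medium were exposed in duplicate for 48 h to eight half-log concentrations (top 100 uM) in 0.5% DMSO. LPL mRNA was quantified by TaqMan qRT-PCR, normalized to ACTB, GAPDH and POLR2A.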

Read-out in experiment [6]: MicroRNA 122 (MIR122), gene 406906
Briefly: LTEA_HepaRG_MIR122: Life Technologies and Expression Analysis (LTEA) Assay for MicroRNA 122 (MIR122) using HepaRG (AID 2283516). Note: the transcript read is the microRNA miR-122. The essentials: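 HepaRG, 48 h exposure, 8-pt half-log from 100 uM, 0.5% DMSO; TaqMan qRT-PCR; bidirectional fit vs DMSO.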

Read-out in experiment [7]: matrix metalloproteinase-10 (MMP10), MMP10 (gene 4319)
The experiment in a line: LTEA_HepaRG_MMP10: Life Technologies and Expression Analysis (LTEA) Assay for matrix metalloproteinase-10 (MMP10) using HepaRG (AID 2283517). The essentials: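 HepaRG, collagen I, ~100,000 cells/well; serum-free induction medium; 48 h exposure, duplicate, 8-pt half-log to 100 uM, 0.5% DMSO. Readout: TaqMan qRT-PCR, normalized to ACTB/GAPDH/POLR2A; bidirectional fit vs DMSO.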

Read-out in the next experiment: MYC, MYC (gene 4609)
Briefly: LTEA_HepaRG_MYC: Life Technologies and Expression Analysis (LTEA) Assay for MYC using HepaRG (AID 2283518). The essentials: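 Differentiated HepaRG cells exposed 48 h in serum-free induction medium to 8 concentrations (top 100 uM, half-log steps; 0.5% DMSO), duplicate. MYC mRNA measured by Fluidigm qRT-PCR, normalized to ACTB, GAPDH, POLR2A; bidirectional fit versus DMSO.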

Read-out in experiment [8]: matrix metalloproteinase-3 (MMP3), MMP3 (gene 4314)
The experiment in a line: LTEA_HepaRG_MMP3: Life Technologies and Expression Analysis (LTEA) Assay for matrix metalloproteinase-3 (MMP3) using HepaRG (AID 2283519). The essentials:
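Differentiated human HepaRG cells, plated 48 h on collagen I, were exposed in duplicate for 48 h in serum-free induction medium to eight half-log concentrations up to 100 uM in 0.5% DMSO. MMP3 mRNA was quantified by TaqMan qRT-PCR, normalised to ACTB, GAPDH and POLR2A.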

Read-out in experiment [9]: Paternally Expressed 10 (PEG10), PEG10 (gene 23089)
The experiment in a line: LTEA_HepaRG_PEG10: Life Technologies and Expression Analysis (LTEA) Assay for Paternally Expressed 10 (PEG10) using HepaRG (AID 2283520).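 For AC50: PEG10 transcript by qRT-PCR normalised to ACTB GAPDH and POLR2A.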 The essentials:
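Chemicals tested on HepaRG cells for 48 h, highest concentration 100 uM. PEG10 expression assessed by qRT-PCR relative to DMSO control.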

Read-out in experiment [10]: Nuclear factor NF-kappa-B p105 subunit (Homo sapiens) (UniProt P19838)
Briefly: LTEA_HepaRG_NFKB1: Life Technologies and Expression Analysis (LTEA) Assay for Nuclear Factor Kappa B Subunit 1 (NFKB1) using HepaRG (AID 2283521).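 Note: TaqMan qRT-PCR transcript normalised to ACTB GAPDH and POLR2A housekeeping genes.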 The essentials:
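HepaRG, 48 h exposure; 8-pt half-log series from 100 uM in 0.5% DMSO; duplicates. Readout: NFKB1 mRNA by qRT-PCR (Fluidigm arrays), housekeeping-normalized. Gain/loss fit vs DMSO baseline.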

Read-out in experiment [11]: Protein phosphatase 2A (PPP2R4), PTPA (gene 5524)
The experiment in a line: LTEA_HepaRG_PPP2R4: Life Technologies and Expression Analysis (LTEA) Assay for Protein phosphatase 2A (PPP2R4) using HepaRG (AID 2283522). The essentials: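 Gene-expression endpoint in HepaRG hepatic cells: 48 h treatment across eight half-log concentrations up to 100 uM in 0.5% DMSO. PPP2R4 mRNA by qRT-PCR, normalized to three endogenous control genes.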

Read-out in experiment [12]: Phosphatase and tensin (PTEN), PTEN (gene 5728)
Briefly: LTEA_HepaRG_PTEN: Life Technologies and Expression Analysis (LTEA) Assay for Phosphatase and tensin (PTEN) using HepaRG (AID 2283523). The essentials: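 Differentiated human HepaRG cells, plated 48 h then switched to serum-free induction medium, were exposed in duplicate for 48 h to eight half-log concentrations up to 100 uM in 0.5% DMSO. PTEN mRNA measured by TaqMan qRT-PCR, normalized to ACTB/GAPDH/POLR2A, bidirectional fit versus DMSO.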

Read-out in experiment [13]: solute carrier (SLC22A1), SLC22A1 (gene 6580)
Briefly: LTEA_HepaRG_SLC22A1: Life Technologies and Expression Analysis (LTEA) Assay for solute carrier (SLC22A1) using HepaRG (AID 2283524). The essentials:
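Human HepaRG cells were plated 48 h, switched to serum-free induction medium, then exposed in duplicate for 48 h to 8-point half-log series from 100 uM in 0.5% DMSO. SLC22A1 mRNA measured by qRT-PCR, normalized to ACTB/GAPDH/POLR2A, fitted bidirectionally versus DMSO.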

Read-out in experiment [14]: Pyruvate Dehydrogenase Kinase 4 (PDK4), PDK4 (gene 5166)
Briefly: LTEA_HepaRG_PDK4: Life Technologies and Expression Analysis (LTEA) Assay for Pyruvate Dehydrogenase Kinase 4 (PDK4) using HepaRG (AID 2283525). The essentials:
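Differentiated human HepaRG cells, pre-cultured 48 h, were exposed in duplicate for 48 h in serum-free induction medium to eight half-log concentrations up to 100 uM in 0.5% DMSO. PDK4 mRNA was quantified by qRT-PCR, normalized to ACTB, GAPDH and POLR2A, bidirectional fitting versus DMSO.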

Read-out in experiment [15]: NAD(P)H dehydrogenase [quinone] 1 (NQO1), NQO1 (gene 1728)
The experiment in a line: LTEA_HepaRG_NQO1: Life Technologies and Expression Analysis (LTEA) Assay for NAD(P)H dehydrogenase [quinone] 1 (NQO1) using HepaRG (AID 2283526). In outline:
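Human HepaRG hepatic cells received chemicals for 48 h in serum-free induction medium with 0.5% DMSO, up to 100 uM. Expression was assessed by TaqMan qRT-PCR against housekeeping controls and fitted bidirectionally against DMSO.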

Read-out in experiment [16]: Nuclear factor erythroid 2-related factor 2 (Homo sapiens) (UniProt Q16236)
The experiment in a line: LTEA_HepaRG_NFE2L2: Life Technologies and Expression Analysis (LTEA) Assay for Nuclear factor erythroid 2-related factor 2 (NFE2L2) Transcription Factor using HepaRG (AID 2283527).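 Note: TaqMan qRT-PCR transcript level normalised to ACTB GAPDH and POLR2A housekeeping genes.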 In outline: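 Differentiated human HepaRG cells in serum-free induction medium were exposed for 48 h to eight concentrations (top 100 uM, half-log dilutions, 0.5% DMSO), in duplicate. NFE2L2 mRNA was quantified by TaqMan qRT-PCR, normalized to ACTB, GAPDH and POLR2A, with bidirectional fitting versus DMSO.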

Read-out in experiment [17]: succinate dehydrogenase complex iron sulfur subunit B (SDHB), SDHB (gene 6390)
Briefly: LTEA_HepaRG_SDHB: Life Technologies and Expression Analysis (LTEA) Assay for succinate dehydrogenase complex iron sulfur subunit B (SDHB) using HepaRG (AID 2283528). The essentials: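 Readout is SDHB transcript level by qRT-PCR, normalised to three housekeeping genes and fitted bidirectionally against 0.5% DMSO vehicle. Human HepaRG cells were treated for 48 h at up to 100 uM.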

Read-out in experiment [18]: Signal transducer and activator of transcription 3 (Homo sapiens) (UniProt P40763)
Briefly: LTEA_HepaRG_STAT3: Life Technologies and Expression Analysis (LTEA) Assay for Signal transducer and activator of transcription (STAT3) using HepaRG (AID 2283529). In outline:
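Differentiated human HepaRG cells in serum-free induction medium were exposed in duplicate for 48 h to eight half-log concentrations up to 100 uM in 0.5% DMSO. STAT3 mRNA was quantified by TaqMan qRT-PCR, normalized to ACTB, GAPDH and POLR2A, and fitted bidirectionally against DMSO.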

Read-out in experiment [19]: Keratin 19 (KRT19), KRT19 (gene 3880)
The experiment in a line: LTEA_HepaRG_KRT19: Life Technologies and Expression Analysis (LTEA) Assay for Keratin 19 (KRT19) using HepaRG (AID 2283512). In outline:
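Differentiated HepaRG cells in serum-free induction medium, exposed 48 h in duplicate to 8 half-log concentrations up to 100 uM in 0.5% DMSO. KRT19 mRNA by qRT-PCR, normalized to ACTB, GAPDH, POLR2A; bidirectional fit vs DMSO.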

Active and inactive are the calls of the source. Rule for the calls: active = hit-call score of the fitted dose curve at least 0.9, where 1 is the maximum; inactive = score below 0.9.

Sequence of Signal transducer and activator of transcription 3 (Homo sapiens) (P40763 whole entry, looked up): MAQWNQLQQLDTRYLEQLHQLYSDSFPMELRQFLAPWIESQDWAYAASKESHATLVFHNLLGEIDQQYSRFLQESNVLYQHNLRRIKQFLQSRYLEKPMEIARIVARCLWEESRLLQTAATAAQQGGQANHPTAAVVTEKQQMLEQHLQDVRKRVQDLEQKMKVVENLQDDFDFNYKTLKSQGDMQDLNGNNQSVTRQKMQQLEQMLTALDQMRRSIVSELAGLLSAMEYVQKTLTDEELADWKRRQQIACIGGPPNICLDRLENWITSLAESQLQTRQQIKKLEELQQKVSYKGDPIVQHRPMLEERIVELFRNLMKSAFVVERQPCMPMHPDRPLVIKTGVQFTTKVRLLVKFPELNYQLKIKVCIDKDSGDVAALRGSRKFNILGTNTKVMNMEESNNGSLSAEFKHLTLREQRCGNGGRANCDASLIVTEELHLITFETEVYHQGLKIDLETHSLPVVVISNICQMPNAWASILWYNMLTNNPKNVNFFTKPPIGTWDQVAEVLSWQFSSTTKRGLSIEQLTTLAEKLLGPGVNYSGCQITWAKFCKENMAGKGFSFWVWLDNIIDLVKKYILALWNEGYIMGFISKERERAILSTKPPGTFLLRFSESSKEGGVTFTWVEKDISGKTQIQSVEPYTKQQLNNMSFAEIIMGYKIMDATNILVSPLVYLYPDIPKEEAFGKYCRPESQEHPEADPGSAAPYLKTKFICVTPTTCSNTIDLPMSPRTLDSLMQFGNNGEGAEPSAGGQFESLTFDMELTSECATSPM
Sequence of Nuclear factor erythroid 2-related factor 2 (Homo sapiens) (Q16236 whole entry, looked up): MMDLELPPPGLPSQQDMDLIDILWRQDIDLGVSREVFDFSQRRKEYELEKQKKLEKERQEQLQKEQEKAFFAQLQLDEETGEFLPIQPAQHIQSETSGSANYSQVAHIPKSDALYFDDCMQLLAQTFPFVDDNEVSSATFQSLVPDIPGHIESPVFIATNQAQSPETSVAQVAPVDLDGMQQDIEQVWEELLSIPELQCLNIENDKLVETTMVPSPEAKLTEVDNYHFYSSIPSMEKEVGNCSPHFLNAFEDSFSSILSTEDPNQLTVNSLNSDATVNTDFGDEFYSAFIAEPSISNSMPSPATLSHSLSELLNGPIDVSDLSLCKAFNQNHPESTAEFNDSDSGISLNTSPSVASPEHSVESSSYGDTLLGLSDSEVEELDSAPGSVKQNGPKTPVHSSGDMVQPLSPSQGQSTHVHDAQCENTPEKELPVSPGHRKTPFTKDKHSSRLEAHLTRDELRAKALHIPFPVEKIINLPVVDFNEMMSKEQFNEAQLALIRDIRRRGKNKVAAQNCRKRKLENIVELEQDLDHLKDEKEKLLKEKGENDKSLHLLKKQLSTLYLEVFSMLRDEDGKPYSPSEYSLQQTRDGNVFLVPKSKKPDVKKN
Sequence of Nuclear factor NF-kappa-B p105 subunit (Homo sapiens) (P19838 whole entry, looked up): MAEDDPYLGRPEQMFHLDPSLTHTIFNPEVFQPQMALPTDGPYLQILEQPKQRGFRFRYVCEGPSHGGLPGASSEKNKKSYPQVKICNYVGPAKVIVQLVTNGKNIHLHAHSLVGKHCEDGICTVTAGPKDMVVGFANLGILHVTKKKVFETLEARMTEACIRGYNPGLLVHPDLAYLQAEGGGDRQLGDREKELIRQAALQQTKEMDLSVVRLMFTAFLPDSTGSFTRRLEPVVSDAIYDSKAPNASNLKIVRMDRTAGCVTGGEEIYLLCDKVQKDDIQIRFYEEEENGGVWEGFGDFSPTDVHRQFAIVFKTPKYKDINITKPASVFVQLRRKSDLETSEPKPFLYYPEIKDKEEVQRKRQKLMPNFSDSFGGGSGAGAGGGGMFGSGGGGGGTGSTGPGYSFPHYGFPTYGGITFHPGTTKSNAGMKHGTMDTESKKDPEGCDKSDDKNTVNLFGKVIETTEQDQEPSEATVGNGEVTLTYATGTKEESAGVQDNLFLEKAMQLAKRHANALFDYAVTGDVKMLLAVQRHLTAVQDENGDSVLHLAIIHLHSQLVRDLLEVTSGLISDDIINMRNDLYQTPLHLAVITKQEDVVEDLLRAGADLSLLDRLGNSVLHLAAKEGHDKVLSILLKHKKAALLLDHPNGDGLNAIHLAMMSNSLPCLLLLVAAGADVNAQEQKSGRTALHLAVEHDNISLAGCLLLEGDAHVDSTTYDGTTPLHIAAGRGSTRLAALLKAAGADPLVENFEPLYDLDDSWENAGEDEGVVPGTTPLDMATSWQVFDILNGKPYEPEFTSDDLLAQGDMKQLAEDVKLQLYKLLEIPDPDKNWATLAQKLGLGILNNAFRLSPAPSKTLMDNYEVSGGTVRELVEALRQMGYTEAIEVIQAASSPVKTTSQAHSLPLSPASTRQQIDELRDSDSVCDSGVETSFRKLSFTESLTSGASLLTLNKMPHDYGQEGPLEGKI

Consider `CNC(=O)N(C)c1nnc(C(C)(C)C)s1`, for which the result in experiment [1], in experiment [2], in experiment [3], in [4], in [5] and in experiment [6] was inactive. Also, the outcome was “inactive” in experiment [7]; “inactive” with MYC, MYC (gene 4609); “inactive” in [8]; “inactive” in experiment [9]; “inactive” in experiment [10]; “inactive” in experiment [11]. Further, the result in [12], in [13], in [14], in experiment [15], in [16] and in [17] was inactive. Besides, the call in experiment [18] was inactive.
For the compound `CC(C)C1(C)N=C(c2ncccc2C(=O)O)NC1=O` (stereo not given), the compound was called inactive in experiment [1], in experiment [2], in experiment [3], in experiment [4], in experiment [5] and in experiment [6]. Also, the outcome in experiment [7] was “inactive”; in the experiment with MYC, MYC (gene 4609), “inactive”; in experiment [8] it was “inactive”; in experiment [9] it was “inactive”; in [11], “inactive”; in experiment [12], “inactive”. In addition, the result in experiment [13], in experiment [14], in experiment [15], in [16], in experiment [17] and in [18] was inactive.
`CCN(CC)C(=O)C(C)Oc1cccc2ccccc12` (stereo not given): the AC50 is 20.3 µM (active) in experiment [1]; 50 µM (active) in [19]; 69.6 µM (active) in experiment [4]; 81.1 µM (active) in experiment [6]; 76.2 µM (active) in experiment [8]; 76.5 µM (active) in [9]. In addition, the AC50 in [13] is 70.1 µM (active). In addition, the outcome in [2] was “inactive”; in experiment [3] it was “inactive”; in experiment [5] it was “inactive”; in experiment [7], “inactive”; in the experiment with MYC, MYC (gene 4609) it was “inactive”; in [11], “inactive”. Moreover, the compound was classed as inactive in experiment [12], in [14], in experiment [15], in [16], in experiment [17] and in experiment [18].
As for `O=C1C2CC=CCC2C(=O)N1SC(Cl)(Cl)Cl` (stereo not given), the outcome is “inactive” in experiment [1]; “inactive” in [2]; “inactive” in experiment [19]; “inactive” in [3]; “inactive” in [6]; “inactive” with MYC, MYC (gene 4609). The outcome in [8], in [9], in experiment [11], in experiment [12], in experiment [13] and in [14] was inactive. The compound was called inactive in experiment [15], in experiment [16], in experiment [17] and in experiment [18]. The AC50 in [4] is 49.2 µM (active); in experiment [5], 73.5 µM (active); in [7], 49.2 µM (active).
